Compound activity: PubChem BioAssay, several laboratories
MMP13 inh = MMP13 (human) collagenase inhibition | P45452 | MMP-13 fTHP FRET cleavage, Mca fluorescence | inhibition, % at 4 µM | actives 0.07% (n = 65,000);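 active = inhibition above the mean of compound-free control plate wells plus 3 SD, cut at about 14% in these data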;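 also: 0% = DMSO wells and 100% = wells with reference MMP-13 inhibitor after basal subtraction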
Her2 expr inh = Her2 kinase expression inhibition; SKBR-3 HER2 protein level, AlphaScreen, 18-24 h; hits give low values; P04626; actives 0.69% (n = 65,000); HER2 level % of control, % at 10 µM;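 active = HER2 level under 5% of the carrier-only control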;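 also: 100% = DMSO carrier and 0% = 500 nM PU-H71 HSP90 inhibitor; lower value means stronger loss of Her2 protein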
SK-BR-3 tox 24h = SK-BR-3 proliferation inhibitors; SK-BR-3 viability, CellTiter-Glo ATP luminescence, 24 h; hits give low values; viability, % at 10 µM; actives 0.47% (n = 41,000); AID 847;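 active = viability at or below the median of all test compounds minus 3 SD, in both replicates if run twice, cut at about 45% in these data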;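 also: 100% = median untreated cell wells and 0% = median positive control drug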
The depositor's hits bear a star; x = not tested or not shown. In the library only some 0.94% were active in any assay of this set; here they are far more common.

SMILES | MMP13 inh | Her2 expr inh | SK-BR-3 tox 24h
CCCCCCn1c(N)c(C(=O)NCCN2CCOCC2)c2nc3ccccc3nc21 | -62.6 | -5.8* | 2.3*
CC1CN(O)C2CCc3nonc3C12O (configuration not stated) | 2.0 | 93.7 | 92.8
CN(C(=O)c1ccco1)C1(c2ccccc2Cl)CCCCC1=O (configuration not stated) | 4.1 | 104.3 | 87.7
CCNc1ccc(P(=S)(N(C)C)N(C)C)cc1 | 4.9 | 51.3 | 86.7
CCn1nc(-c2cccs2)nc2c(=O)n(C)c(=O)nc1-2 | 8.4 | -0.1* | 27.3*
CCn1c(O)c(C(=O)CC2NCCc3ccccc32)c(=O)n(CC)c1=S (configuration not stated) | 6.8 | -16.9* | 3.2*
CC(C)Cn1cc(C(=O)N2CCC3(CC2)OCCO3)c2c3ccccc3n(C)c2c1=O | -55.1 | 76.4 | 68.4
C=C(C)c1cccc(C(C)(C)NC(=O)NC2CN3CCC2CC3)c1 (configuration not stated) | 6.2 | 100.7 | 96.8
CN1CCN(c2ccc(C(N)=O)cc2N)CC1 | -4.7 | -19.6* | 75.1
Cc1cc(C)c(C2=NOC(O)(C(F)(F)F)C2)c(=O)[nH]1 (configuration not stated) | 1.6 | 86.1 | 89.6
CCCCCn1c(N)c(C(=O)NCCN2CCOCC2)c2nc3ccccc3nc21 | -183.5 | 36.8 | x
C=CCn1c(O)c(C(C)=NCCN2CCOCC2)c(=O)[nH]c1=O | 0.7 | 92.1 | 92.1
